Compounds without any hit were thinned out: in the full panel of roughly 79,000, 15% have a hit. Calls of active or inactive are those of the source. No stated cut-off is given here; in the data, active means growth inhibition above about 70%; inactive means the rest.
How the values were obtained:
[1] = NCI Yeast Anticancer Drug Screen. Data for the rad52 strain (AID 147);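 further: 0% = growth of vehicle-treated control cultures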; settings: S. cerevisiae rad52 mutant growth inhibition, stronger effect = higher value
In short: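 The repair-mutant yeast strain was incubated with compounds, then growth was read and inhibition derived relative to vehicle.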

[2] = NCI Yeast Anticancer Drug Screen. Data for the wt1 strain (AID 149);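 further: 0% = growth of vehicle-treated wt1 cultures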; settings: S. cerevisiae wt1 strain (SPY 50644) growth inhibition, stronger effect = higher value
In short: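 Readout: yeast growth inhibition, normalised to vehicle controls, in the wt1 strain exposed to test compounds.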

[3] = NCI Yeast Anticancer Drug Screen. Data for the rad50EPP+ strain (AID 151);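 further: 0% = growth of vehicle-treated control cultures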; settings: S. cerevisiae rad50 mutant strain, stronger effect = higher value
In short: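 Vehicle-normalised growth inhibition; rad50EPP+ yeast strain, altered in DNA damage repair, compound-treated.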

[4] = NCI Yeast Anticancer Drug Screen. Data for the mgt1 strain (AID 153); settings: S. cerevisiae mgt1 mutant growth inhibition, stronger effect = higher value
In short: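 Vehicle-normalized growth inhibition is determined in mgt1 yeast, a strain selected for a defined alteration in DNA repair or cell cycle control.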

[5] = NCI Yeast Anticancer Drug Screen. Data for the rad50 strain (AID 155);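 further: 0% = growth of vehicle-only cultures of the same strain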; settings: S. cerevisiae rad50 strain growth inhibition, stronger effect = higher value
In short: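 Compounds were tested on a yeast strain with an engineered DNA damage repair alteration; the reported value is growth inhibition normalised to vehicle treatment.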

[6] = NCI Yeast Anticancer Drug Screen. Data for the mec2-1 strain (AID 157); settings: S. cerevisiae mec2-1 strain, stronger effect = higher value
In short: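 Mutant yeast (mec2-1) grown with compound; growth inhibition relative to vehicle control reported.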

[7] = NCI Yeast Anticancer Drug Screen. Data for the rad14 strain (AID 159);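 further: 0% = growth of vehicle-treated control cultures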; settings: S. cerevisiae rad14 strain growth inhibition, stronger effect = higher value
In short: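 Compound-treated yeast with a defined DNA-repair lesion; growth inhibition normalised to vehicle-treated cultures.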

[8] = NCI Yeast Anticancer Drug Screen. Data for the sgs1 mgt1 strain (AID 161);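 further: 0% = growth of cultures given vehicle only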; settings: S. cerevisiae sgs1 mgt1 strain, stronger effect = higher value
In short: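 This yeast growth screen uses a strain with defined DNA-repair lesions; compound-treated growth is compared with vehicle-treated growth.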

[9] = NCI Yeast Anticancer Drug Screen. Data for the CLN2oe strain (AID 163);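 further: 0% = growth of vehicle-only control cultures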; settings: S. cerevisiae CLN2oe strain, stronger effect = higher value
In short: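 Compounds are applied to yeast harbouring a defined cell-cycle control change; reduced growth compared with vehicle-treated controls gives the value.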

[10] = NCI Yeast Anticancer Drug Screen. Data for the cln2 rad14 strain (AID 165);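 further: 0% = growth equal to vehicle treated cultures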; settings: S. cerevisiae cln2 rad14 strain, stronger effect = higher value
In short: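 Readout is yeast growth inhibition versus vehicle-treated controls, using a strain with cln2 and rad14 alterations exposed to compound.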

[11] = NCI Yeast Anticancer Drug Screen. Data for the bub3 strain (AID 167); settings: S. cerevisiae bub3 mutant strain, stronger effect = higher value
In short: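 Growth of a checkpoint-deficient yeast mutant is measured after compound exposure. Values represent inhibition relative to vehicle.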

[12] = NCI Yeast Anticancer Drug Screen. Data for the wt2 strain (AID 169);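 further: 0% = growth of vehicle-treated yeast cultures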; settings: S. cerevisiae wt2 strain growth inhibition, stronger effect = higher value
In short: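 Against vehicle-treated controls, the growth of yeast exposed to each compound was compared, and the inhibition was recorded.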

[13] = NCI Yeast Anticancer Drug Screen. Data for the mlh1 strain (AID 171);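 further: 0% = growth of vehicle-treated control cultures of the same strain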; settings: S. cerevisiae mlh1 strain growth inhibition, stronger effect = higher value
In short: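 Measured: yeast growth. Reference: vehicle-treated controls. Organism: strain with a defined alteration affecting DNA damage repair or cell cycle control, treated with compound.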

[14] = NCI Yeast Anticancer Drug Screen. Data for the sgs1 strain (AID 173);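 further: 0% = growth of vehicle-only control cultures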; settings: S. cerevisiae sgs1 mutant, stronger effect = higher value
In short: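 Each compound was added to cultures of the altered yeast strain. Growth was recorded, and inhibition was derived by comparison with vehicle controls.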

[15] = NCI Yeast Anticancer Drug Screen. Data for the rad18 strain (AID 177); settings: S. cerevisiae rad18 mutant growth inhibition, stronger effect = higher value
In short: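 Vehicle-treated cultures served as the baseline for scoring compound-induced growth inhibition in DNA-repair-mutant yeast.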

[16] = at 5.0 µM (retest, dose inferred, filed as 0.5)
[17] = at 50.0 µM (retest, dose inferred, filed as 5.0)

Measured: growth inhibition

Cc1ccc(Nc2nc3c(=O)n(C)c(=O)n(C)c3nc2Nc2ccc(C)cc2)cc1
inactive: [1]; at 1.2 µM -2% | [1]; at 3.7 µM 2% | [1]; at 11.0 µM 2% | [1]; at 33.0 µM 2% | [1]; at 100.0 µM 30% | [2]; at 1.2 µM 0% | [2]; at 3.7 µM -1% | [2]; at 11.0 µM 1% | [2]; at 33.0 µM -3% | [2]; at 100.0 µM 6% | [3]; at 1.2 µM 3% | [3]; at 3.7 µM -2% | [3]; at 11.0 µM -6% | [3]; at 33.0 µM -16% | [3]; at 100.0 µM 41% | [4]; at 1.2 µM -2% | [4]; at 3.7 µM -4% | [4]; at 11.0 µM -4% | [4]; at 33.0 µM 11% | [4]; at 100.0 µM -2% | [5]; at 1.2 µM -2% | [5]; at 3.7 µM 1% | [5]; [16] -13% | [5]; at 11.0 µM 2% | [5]; at 33.0 µM 0% | [5]; [17] 66% | [5]; at 100.0 µM 23% | [6]; at 1.2 µM -2% | [6]; at 3.7 µM 3% | [6]; [16] -9% | [6]; at 11.0 µM -2% | [6]; at 33.0 µM -4% | [6]; [17] 22% | [6]; at 100.0 µM 11% | [7]; at 1.2 µM 0% | [7]; at 3.7 µM -4% | [7]; at 11.0 µM -1% | [7]; at 33.0 µM -5% | [7]; at 100.0 µM 7% | [8]; [16] -2% | [8]; [17] 45% | [9]; at 1.2 µM -2% | [9]; at 3.7 µM 3% | [9]; at 11.0 µM -4% | [9]; at 33.0 µM -5% | [9]; at 100.0 µM -10% | [10]; [16] -14% | [10]; [17] 11% | [11]; at 1.2 µM -3% | [11]; at 3.7 µM -5% | [11]; [16] -9% | [11]; at 11.0 µM 0% | [11]; at 33.0 µM -1% | [11]; [17] 16% | [11]; at 100.0 µM 2% | [12]; at 1.2 µM 0% | [12]; at 3.7 µM -1% | [12]; at 11.0 µM -1% | [12]; at 33.0 µM -2% | [12]; at 100.0 µM 12% | [13]; at 1.2 µM 0% | [13]; at 3.7 µM -2% | [13]; at 11.0 µM 1% | [13]; at 33.0 µM -3% | [13]; at 100.0 µM 3% | [14]; at 1.2 µM -3% | [14]; at 3.7 µM 2% | [14]; at 11.0 µM 1% | [14]; at 33.0 µM 3% | [14]; at 100.0 µM 20% | [15]; at 1.2 µM 2% | [15]; at 3.7 µM 0% | [15]; at 11.0 µM 11% | [15]; at 33.0 µM 4% | [15]; at 100.0 µM 46%
active: [5]; at 50.0 µM 92.5% | [6]; at 50.0 µM 95.3% | [8]; at 50.0 µM 92.8% | [10]; at 50.0 µM 79.3% | [11]; at 50.0 µM 94.5%

COC(=O)c1cc(-c2ccc(C)cc2)[nH]c(=O)c1C#N
active: [5]; at 50.0 µM 86.5% | [8]; at 50.0 µM 84.3%
inactive: [1]; at 1.2 µM -2% | [1]; at 3.7 µM 0% | [1]; at 11.0 µM 1% | [1]; at 33.0 µM -1% | [1]; at 100.0 µM -4% | [2]; at 1.2 µM -2% | [2]; at 3.7 µM -1% | [2]; at 11.0 µM -1% | [2]; at 33.0 µM -1% | [2]; at 100.0 µM 0% | [3]; at 1.2 µM -5% | [3]; at 3.7 µM -4% | [3]; at 11.0 µM -5% | [3]; at 33.0 µM -6% | [3]; at 100.0 µM -4% | [4]; at 1.2 µM 0% | [4]; at 3.7 µM 0% | [4]; at 11.0 µM 0% | [4]; at 33.0 µM -1% | [4]; at 100.0 µM 0% | [5]; at 1.2 µM -1% | [5]; at 3.7 µM -2% | [5]; [16] -5% | [5]; at 11.0 µM 0% | [5]; at 33.0 µM -4% | [5]; [17] 9% | [5]; at 100.0 µM -2% | [6]; at 1.2 µM 0% | [6]; at 3.7 µM 0% | [6]; [16] 11% | [6]; at 11.0 µM -2% | [6]; at 33.0 µM -1% | [6]; [17] 24% | [6]; at 50.0 µM 56.9% | [6]; at 100.0 µM 10% | [7]; at 1.2 µM 1% | [7]; at 3.7 µM -6% | [7]; at 11.0 µM -6% | [7]; at 33.0 µM -19% | [7]; at 100.0 µM -11% | [8]; [16] -4% | [8]; [17] 20% | [9]; at 1.2 µM -3% | [9]; at 3.7 µM 1% | [9]; at 11.0 µM -1% | [9]; at 33.0 µM 3% | [9]; at 100.0 µM 4% | [10]; [16] 30% | [10]; [17] 43% | [10]; at 50.0 µM 66% | [11]; at 1.2 µM -8% | [11]; at 3.7 µM -6% | [11]; [16] 33% | [11]; at 11.0 µM 6% | [11]; at 33.0 µM -2% | [11]; [17] 16% | [11]; at 50.0 µM 52.6% | [11]; at 100.0 µM -7% | [12]; at 1.2 µM -2% | [12]; at 3.7 µM 0% | [12]; at 11.0 µM -2% | [12]; at 33.0 µM -2% | [12]; at 100.0 µM -2% | [13]; at 1.2 µM -6% | [13]; at 3.7 µM -2% | [13]; at 11.0 µM 0% | [13]; at 33.0 µM 0% | [13]; at 100.0 µM -21% | [14]; at 1.2 µM -4% | [14]; at 3.7 µM -1% | [14]; at 11.0 µM -1% | [14]; at 33.0 µM -2% | [14]; at 100.0 µM -4% | [15]; at 1.2 µM -17% | [15]; at 3.7 µM -11% | [15]; at 11.0 µM -16% | [15]; at 33.0 µM -11% | [15]; at 100.0 µM -18%
